# Only some compounds are listed: those with a hit (about 19% of all), similar ones and a draw of the others.
# ASM inhibitor = Inhibitors of Secretory Acid Sphingomyelinase (S-ASM): qHTS | Sphingomyelin phosphodiesterase (Homo sapiens), P17405 | placental ASM, HMU-PC fluorogenic substrate, 60 min | Potency, µM (series often up to 57.5 µM), hits mostly inhibitors | 340,000 tested, 0.006% active | AID 504937, 2011
# Target sequence (P17405 47-631 limits assumed): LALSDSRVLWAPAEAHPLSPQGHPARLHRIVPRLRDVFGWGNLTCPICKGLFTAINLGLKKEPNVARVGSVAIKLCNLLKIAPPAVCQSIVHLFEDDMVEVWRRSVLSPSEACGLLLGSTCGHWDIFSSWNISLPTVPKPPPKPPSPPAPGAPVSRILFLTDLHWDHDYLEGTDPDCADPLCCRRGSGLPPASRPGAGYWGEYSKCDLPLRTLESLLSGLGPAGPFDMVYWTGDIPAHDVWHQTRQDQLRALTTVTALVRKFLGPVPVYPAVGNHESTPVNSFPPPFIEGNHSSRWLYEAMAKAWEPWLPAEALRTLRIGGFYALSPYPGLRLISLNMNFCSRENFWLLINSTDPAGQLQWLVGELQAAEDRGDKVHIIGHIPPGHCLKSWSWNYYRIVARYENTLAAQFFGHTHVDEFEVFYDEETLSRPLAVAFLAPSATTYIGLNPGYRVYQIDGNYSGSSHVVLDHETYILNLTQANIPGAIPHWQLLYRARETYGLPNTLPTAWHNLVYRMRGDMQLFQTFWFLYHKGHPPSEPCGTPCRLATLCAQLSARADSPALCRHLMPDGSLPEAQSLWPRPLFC
#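 Fluorescence read-out (Ex 386 nm, Em 447 nm) after stopping the reaction at pH 10. Enzyme: ASM from human placenta; substrate HMU-PC0, 9 uM final; 60 min, 37 °C. Compound preincubation 10 min, ambient temperature.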
# IL1B secr inh = qHTS for Inhibitors of Inflammasome Signaling: IL-1-beta AlphaLISA Primary Screen; activity change, % at 57.5 µM; 360,000 tested, 4.7% active; THP-1 LPS/ATP IL-1B secretion, AlphaLISA, 16 h; hits give low values; in the data active means activity change below about -50%; inconclusive means mostly about -30% to -49%
#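 THP-1 cells pretreated 1 hr with compounds (up to 57.5 uM final), then stimulated with LPS (250 ng/mL final) plus ATP (1.25 mM final); secreted IL-1B measured by AlphaLISA after 16 hr, decreased signal indicating inhibition.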
# HepG2 viability = qHTS for Inhibitors of TGF-b: Cytotox Counterscreen; 410,000 tested, 0.76% active; HepG2 CAGA-GFP viability, ATP luminescence, 18 h; AID 588856, 2011; Potency, µM (doses to about 46.1 µM), hits mostly cytotoxic
#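 HepG2 CAGA-GFP cells (1000/well, DMEM with 1% FBS) received compound, then TGF-beta at 500 pg/mL final, and were incubated 18 hours at 37 degrees C. Viability was read by CellTiter-Glo luminescence. Media-only wells were set as complete cell-killing and DMSO as no toxicity.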
# TGFb SMAD3 inh = qHTS for Inhibitors of TGF-b; 410,000 tested, 1.2% active; AID 588855, 2011; Potency, µM (titrated, usually from 46.1 µM), hits mostly inhibitors; HepG2 CAGA-GFP TGF-b/SMAD3 reporter, GFP fluorescence, 18 h; TGF-beta stimulated, 500 pg/mL final; further: nearly all actives have a fitted effect of over 65% in size
#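 Smad-responsive CAGA-GFP expression was quantified in HEPG2 cells exposed to compounds and 500 pg/mL final TGF-beta for 18 h at 37 degrees C; unstimulated wells defined full inhibition.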
# DT40 TDP1 no CPT = qHTS for Inhibitors of human tyrosyl-DNA phosphodiesterase 1 (TDP1): qHTS in cells in absence of CPT | AID 686978, 2013 | Potency, µM (titrated, usually from 46.2 µM), hits mostly inhibitors | 420,000 tested, 15% active | DT40 Tdp1-/- hTDP1 cells, no CPT, ATP luminescence, 48 h; further: nearly all actives have a fitted effect of over 55% in size
#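 Cells were dispensed at 400 per well, compounds added by pin tool, plates incubated ≥48 hr at 37 °C, then CellTiter-Glo added for 30 min at room temperature before luminescence reading. Line: DT40 Tdp1-/- complemented with hTDP1; camptothecin omitted.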
# DT40 TDP1 CPT = qHTS for Inhibitors of human tyrosyl-DNA phosphodiesterase 1 (TDP1): qHTS in cells in presence of CPT. 420,000 tested, 12% active. AID 686979, 2013. chicken DT40 Tdp1-/-;hTDP1 cells + 20 nM CPT, ATP luminescence, 48 h. Potency, µM (top dose mostly 46.2 µM), hits mostly inhibitors; further: nearly all actives have a fitted effect of over 55% in size
#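 Cell growth measured by CellTiter-Glo luminescence after a minimum 48 h, 37 C compound exposure with 20 nM CPT in Tdp1-knockout DT40 cells stably expressing hTDP1, seeded 400/well; qHTS titration format.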
# A number is an active result; 0 = inactive; ? = inconclusive; - = not tested or not shown; ! = a repeat was not active. Unless noted, the call rests on the fitted dose curve; in most records, active means well fitted curve in the direction sought with a large enough effect; inconclusive means small, poorly fitted or top-dose-only effect, or another doubt; inactive means no such curve, though single readings can be large; an effect the other way counts as inactive or inconclusive.
SMILES,ASM inhibitor,IL1B secr inh,HepG2 viability,TGFb SMAD3 inh,DT40 TDP1 no CPT,DT40 TDP1 CPT
Cc1ccc(-n2nc3ccc(NC(=O)COc4ccccc4C)cc3n2)cc1,-,-,0,0,?,?
O=C(c1ccc(CNS(=O)(=O)c2ccccc2)cc1)N1CCC2(CC1)OCCO2,0,0,0,0,0,0
CCOc1ccc(N2C(=O)NC(=O)/C(=C\c3cc(OC)c(OC)cc3[N+](=O)[O-])C2=O)cc1,0,0,0,0,?,?
O=C1NC(=O)N(c2cccc(Cl)c2)C(=O)/C1=C\c1ccc(Sc2nc3ccccc3[nH]2)o1,0,0,0,0,?,?
COc1ccc(-n2cnc3cc(C(=O)N4CCC5(CC4)OCCO5)ccc32)cc1,0,0,0,0,2.59µM,8.2µM
COc1ccc(C(=O)Cn2c(NCCCl)nc3ccccc32)cc1,0,0,0,0,0,21µM
C[C@]12CC[C@H]3[C@@H](CCC4=C(Cl)C(=O)CC[C@@]43C)[C@@H]1CC[C@@H]2O,-,-,-,-,?,0
Cc1[nH]n(-c2ccccc2)c(=O)c1C(c1cccc([N+](=O)[O-])c1O)c1c(C)[nH]n(-c2ccccc2)c1=O,0,0,0,?,?,0
CCCCCCCCCCCCCCCC[n+]1ccccc1,?,-92!,20µM!,16µM,0.33µM,0.65µM
C[N+](C)(C)CCOC(=O)C(O)(c1ccccc1)c1ccccc1,-,-,-,-,0,0
O=c1c2ccccc2nc(-c2ccccc2Cl)n1-c1cccc(O)c1,0,0,0,0,?,21µM
CCCC1(CCC)C(=O)NC(=NCc2ccccc2)NC1=O,0,0,0,?,13µM,10µM
O=c1c2ccccc2nc(N2CCCC2)n1-c1ccc(Cl)cc1,0,0,0,0,16.4µM,20.6µM
O=C1NC(=O)N(c2ccccc2)C(=O)/C1=C\c1ccccc1[N+](=O)[O-],0,0,0,0,0,23.1µM
COc1ccccc1N1CCN(Cc2ccccc2F)CC1,0,0,0,0,0,0
CCOc1ccc(-n2c(SCc3nc(-c4ccccc4C)no3)nnc2-c2ccccc2)cc1,-,-,0,0,?,0
C=C1C(C)C2C(Cc3ccccc3)NC(=O)C23OC(=O)/C=C/C(O)CCCC(C)C/C=C/C3C1O (stereo unspecified),0,0,0,0,2.1µM,1.5µM
O=C1CN=C(c2ccccc2)c2cc(Cl)ccc2N1CC1CC1,-,-,-,-,23.7µM,?
C/C(=N\Nc1cccc2ccccc12)c1c(O)n(Cc2ccccc2)c(=O)[nH]c1=O,0,0,0,0,21µM,16µM
COc1cc(/C=C/[N+](=O)[O-])ccc1O,0,-65,0,?,9.2µM,8.2µM
CCOC(=O)C(O)(c1ccc(NC(=S)NC(=O)c2ccc(Cl)cc2Cl)c(C)c1)C(F)(F)F (stereo unspecified),0,-54,0,?,12µM,?
O=C(Cn1c(=O)oc2cc(S(=O)(=O)NCc3ccccc3)ccc21)Nc1cccc(F)c1,-,-,0,?,?,?
Cc1cc(C)c(S(=O)(=O)N2Cc3ccccc3-n3nncc3C2)c(C)c1,-,0,0,0,2.06µM,5.17µM
COc1cccc(-n2c(/C=C/c3ccccn3)nc3ccccc3c2=O)c1,0,-84,0,0,?,?
COc1cc(CNCCc2ccc3c(c2)OCO3)ccc1O,0,0,0,0,0,0
SMILES,ASM inhibitor,IL1B secr inh,HepG2 viability,TGFb SMAD3 inh,DT40 TDP1 no CPT,DT40 TDP1 CPT
COc1ccc(CCNC(=O)c2cnc3sc(N4CCCCCC4)nn3c2=O)cc1,-,-,0,0,9.2µM,21µM
O=C(NN=Cc1ccc(N(CCCl)CCCl)cc1)c1cc(=O)[nH]c(=O)[nH]1,0,0,0,0,?,?
Oc1ccc(Cl)cc1Cc1ccccc1,0,0,0,?,22µM,31µM
COc1ccc(-n2c(SC)nc3ccccc3c2=O)cc1,0,0,0,?,18µM,15µM
COc1cccc(N2C(=O)NC(=O)C3(Cc4cc(C)ccc4N(C)C3)C2=O)c1 (stereo unspecified),0,0,0,?,?,?
CCOC(=O)C(O)(c1ccc(N(CC)C(=O)OC)cc1)C(F)(F)F (stereo unspecified),0,0,0,0,0,0
CC12Cc3cn[nH]c3C=C1CCC1C2CCC2(C)C1CCC2(C)O (stereo unspecified),0,-91,0,0,?,?
CC1([N+](=O)[O-])COP(=O)(Nc2cccc(Cl)c2)OC1 (stereo unspecified),0,0,0,0,0,0
COc1ccccc1CNC(=O)CCS(=O)(=O)c1ccc2c(c1)oc(=O)n2C,-,-,0,0,0,0
CP(=O)(Nc1ccc(Cl)cc1)c1nc2c(s1)CCCC2 (stereo unspecified),0,0,0,0,?,?
NC(=O)CN1CCCC1=O,0,0,0,0,2.9µM!,0
COc1ccc(C)cc1NC1=NC(C)(C)CS1,0,0,0,0,0,0
c1ccc(CN2CCNCC2)cc1,-,-,-,-,0,0
CN(C)CCN=Cc1c(O)n(-c2cccc3ccccc23)c(=O)[nH]c1=O,0,0,0,0,0,0
O=C(c1ccccc1)N1CCN(c2ccccc2)CC1,0,0,0,0,23µM,0
COC(=O)c1c(C)n(Cc2ccccc2)c2ccc(O)cc12,0,0,0,0,0,0
CCOC(C[n+]1c(-c2ccccc2)cc(C)cc1-c1ccccc1)OCC,0,0,0,0,0.52µM,1.6µM
N[C@@H](Cc1cc(I)c(O)c(I)c1)C(=O)O,0,0,0,0,?,0
O=C(O)C(Cl)(Cl)Cl,0,0,0,0,0,0
CCOCCN1CCN(c2nnc3n2-c2ccc(Cl)cc2C(c2ccccc2Cl)=NC3)CC1,0,0,0,0,?,?
C[C@H]1CN([C@@H](C)CO)C(=O)CCCn2nncc2CO[C@H]1CN(C)C(=O)Oc1ccc2ccccc2c1,-,0,0,0,9.2µM,16µM
